# Several values for one entry are separate records, joined by “and”; a condition that tells them apart may be missing. Equal values may be shown once. Results filed as inconclusive are left out. Entries that show only a call come without a potency. Some structures have more than one record in an assay (separate samples or runs), and their calls can disagree. Activity calls are given as the source filed them. Unless noted, calls come from the whole dose curve; as a rule, active = well fitted curve in the direction sought with a large enough effect in the repeat runs; inconclusive = weak or mixed curves; inactive = no such curve, though single readings can be large; an effect the other way counts as inactive or inconclusive.
# How the values were obtained:
# [1] = qHTS assay to identify small molecule antagonists of the sonic hedgehog signaling (Shh) pathway (AID 1259369; calls by dose curve; note: nearly all actives have a fitted effect of over 45% in size; note: potency is the fitted concentration of half-maximal effect)
# In short: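 Conditioned medium drives Shh signalling in 3T3Gli1-Luc cells; compounds in DMSO co-applied, 24hr at 37 C, then luciferase luminescence.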
# [2] = qHTS assay to identify small molecule agonists of the androgen receptor (AR) signaling pathway in the presence of an antagonist - cell viability counter screen (AID 1259379); note: nearly all actives have a fitted effect of over 25% in size; note: potency is the fitted concentration of half-maximal effect;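 for activity change, negative = cytotoxicity: MDA-kb2 human breast cancer cells carrying an MMTV luciferase reporter; series mostly up to about 92 µM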
# In short: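 A CellTiter-Fluor read-out measured viability of MDA-kb2 reporter cells (MMTV promoter with AR and GR response elements). Treatment: nilutamide 3.0uM final with compounds at 15 concentrations, 16 hr, 37C, 0% CO2.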
# [3] = qHTS assay to identify small molecule agonists of the estrogen receptor beta (ER-beta) signaling pathway - cell viability counter screen (AID 1259380); note: nearly all actives have a fitted effect of over 30% in size; note: potency is the fitted concentration of half-maximal effect
# In short: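 Cells used were ER-beta-UAS-bla HEK293T in medium with 2% charcoal-stripped FBS. They were treated for 16 hr at 37C. Viability came from CellTiter-Glo luminescence.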
# [4] = qHTS assay to identify small molecule antagonists of the estrogen receptor beta (ER-beta) signaling pathway - cell viability counter screen (AID 1259382); note: series mostly up to about 92 µM; nearly all actives have a fitted effect of over 55% in size
# In short: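 Agonist-stimulated (1nM E2) ER-beta-UAS-bla HEK293T cells are incubated with library compounds for 16 hr at 37C. Cell viability is then assessed in the reporter-assay wells by adding CellTiter-Glo and reading luminescence after 30 min.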
# [5] = molecular target: Estrogen receptor (Homo sapiens) (UniProt P03372); test: qHTS assay to identify small molecule agonists of the estrogen receptor alpha (ER-alpha) signaling pathway in the presence of an antagonist (AID 1259383; calls by dose curve; note: top concentration of the series differs between compounds; nearly all actives have a fitted effect of over 15% in size)
# Estrogen receptor (Homo sapiens), sequence (P03372 whole entry, looked up): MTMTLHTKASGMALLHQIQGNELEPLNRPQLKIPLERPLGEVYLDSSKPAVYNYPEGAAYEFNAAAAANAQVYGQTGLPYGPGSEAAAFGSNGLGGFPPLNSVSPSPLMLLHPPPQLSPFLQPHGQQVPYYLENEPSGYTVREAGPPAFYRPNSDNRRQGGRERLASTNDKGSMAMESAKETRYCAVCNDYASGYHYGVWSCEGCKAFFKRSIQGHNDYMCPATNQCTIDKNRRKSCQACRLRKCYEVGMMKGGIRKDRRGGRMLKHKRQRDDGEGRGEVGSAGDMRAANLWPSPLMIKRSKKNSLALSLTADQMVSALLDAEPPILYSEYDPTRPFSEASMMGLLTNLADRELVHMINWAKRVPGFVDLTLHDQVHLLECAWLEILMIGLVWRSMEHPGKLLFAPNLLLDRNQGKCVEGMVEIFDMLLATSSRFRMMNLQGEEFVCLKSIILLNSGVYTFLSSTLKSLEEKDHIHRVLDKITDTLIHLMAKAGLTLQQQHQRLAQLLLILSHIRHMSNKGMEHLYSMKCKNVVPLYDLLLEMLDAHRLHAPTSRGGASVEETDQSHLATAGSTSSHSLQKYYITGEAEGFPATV
# In short: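 Using VM7Luc4E2 cells seeded 24hr before treatment, antagonist ICI-182,780 (10.0nM final) was added, followed by compounds at 15 concentrations. Plates incubated 22hr; ONE-Glo luminescence quantified reporter activity.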
# [6] = qHTS assay to identify small molecule agonists or antagonists of the thyroid stimulating hormone receptor (TSHR) signaling pathway - wild type cell line counter screen (AID 1259384; calls by dose curve)
# In short: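 Wild-type Hek293 cells, 800/well, 18 h at 37C, then compound with Ro20-1724 for 30 min RT. cAMP by HTRF (cAMP-d2/anti-cAMP cryptate), 1 h RT, fluorescence read. 15 concentrations, triplicates.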
# [7] = molecular target: Thyrotropin receptor (Homo sapiens) (UniProt P16473); test: qHTS assay to identify small molecule antagonists of the thyroid stimulating hormone receptor (TSHR) signaling pathway (AID 1259385; calls by dose curve; note: nearly all actives have a fitted effect of over 20% in size)
# Thyrotropin receptor (Homo sapiens), sequence (P16473 whole entry, looked up): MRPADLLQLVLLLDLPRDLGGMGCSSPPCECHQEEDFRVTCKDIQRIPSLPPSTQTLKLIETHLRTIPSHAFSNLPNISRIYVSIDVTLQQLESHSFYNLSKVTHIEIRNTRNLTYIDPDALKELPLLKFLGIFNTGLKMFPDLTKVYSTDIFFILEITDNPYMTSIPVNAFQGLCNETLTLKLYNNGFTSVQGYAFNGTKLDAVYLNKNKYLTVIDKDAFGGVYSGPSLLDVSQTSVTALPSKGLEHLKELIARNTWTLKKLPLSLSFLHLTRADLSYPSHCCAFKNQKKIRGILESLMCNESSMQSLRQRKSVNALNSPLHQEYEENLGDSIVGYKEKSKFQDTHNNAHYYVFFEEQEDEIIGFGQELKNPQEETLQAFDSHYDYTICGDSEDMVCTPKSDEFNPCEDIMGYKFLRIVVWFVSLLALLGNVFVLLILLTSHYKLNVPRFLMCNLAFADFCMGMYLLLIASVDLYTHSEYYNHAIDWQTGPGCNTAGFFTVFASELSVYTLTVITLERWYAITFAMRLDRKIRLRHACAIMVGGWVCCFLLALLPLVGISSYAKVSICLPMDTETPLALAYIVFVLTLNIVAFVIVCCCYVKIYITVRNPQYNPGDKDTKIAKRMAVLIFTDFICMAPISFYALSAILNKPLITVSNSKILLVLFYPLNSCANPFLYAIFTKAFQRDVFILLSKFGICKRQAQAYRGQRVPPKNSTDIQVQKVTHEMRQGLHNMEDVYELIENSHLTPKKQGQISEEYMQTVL
# In short: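 TSHR-HEK293 cells (800/well) plated 18 h, then compounds with Ro20-1724 and TSH at 1.5 ng/mL final, 30 min at room temperature. cAMP quantified by HTRF (cAMP-d2/anti-cAMP-cryptate, 1 h); 15 concentrations in triplicate.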
# [8] = qHTS assay to identify small molecule agonists of the estrogen receptor alpha (ER-alpha) signaling pathway in the presence of an antagonist - cell viability counter screen (AID 1259386);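 note: cells exposed to compounds for 22 h at 37 °C before the viability read; nearly all actives have a fitted effect of over 30% in size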; note: potency is the fitted concentration of half-maximal effect; for activity change, negative = cytotoxicity: series mostly up to about 92 µM
# In short: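 ICI-182,780 at 10.0nM final accompanies the compound titration (15 concentrations, 22hr, 37C) on VM7Luc4E2 cells. The CellTiter-Fluor fluorescence readout runs in the same wells as the luciferase assay.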
# [9] = molecular target: Progesterone receptor (Homo sapiens) (UniProt P06401); test: qHTS assay to identify small molecule agonists of the progesterone receptor (PR) signaling pathway (AID 1346784; calls by dose curve; note: nearly all actives have a fitted effect of over 30% in size; note: potency is the fitted concentration of half-maximal effect)
# Progesterone receptor (Homo sapiens), sequence (P06401 whole entry, looked up): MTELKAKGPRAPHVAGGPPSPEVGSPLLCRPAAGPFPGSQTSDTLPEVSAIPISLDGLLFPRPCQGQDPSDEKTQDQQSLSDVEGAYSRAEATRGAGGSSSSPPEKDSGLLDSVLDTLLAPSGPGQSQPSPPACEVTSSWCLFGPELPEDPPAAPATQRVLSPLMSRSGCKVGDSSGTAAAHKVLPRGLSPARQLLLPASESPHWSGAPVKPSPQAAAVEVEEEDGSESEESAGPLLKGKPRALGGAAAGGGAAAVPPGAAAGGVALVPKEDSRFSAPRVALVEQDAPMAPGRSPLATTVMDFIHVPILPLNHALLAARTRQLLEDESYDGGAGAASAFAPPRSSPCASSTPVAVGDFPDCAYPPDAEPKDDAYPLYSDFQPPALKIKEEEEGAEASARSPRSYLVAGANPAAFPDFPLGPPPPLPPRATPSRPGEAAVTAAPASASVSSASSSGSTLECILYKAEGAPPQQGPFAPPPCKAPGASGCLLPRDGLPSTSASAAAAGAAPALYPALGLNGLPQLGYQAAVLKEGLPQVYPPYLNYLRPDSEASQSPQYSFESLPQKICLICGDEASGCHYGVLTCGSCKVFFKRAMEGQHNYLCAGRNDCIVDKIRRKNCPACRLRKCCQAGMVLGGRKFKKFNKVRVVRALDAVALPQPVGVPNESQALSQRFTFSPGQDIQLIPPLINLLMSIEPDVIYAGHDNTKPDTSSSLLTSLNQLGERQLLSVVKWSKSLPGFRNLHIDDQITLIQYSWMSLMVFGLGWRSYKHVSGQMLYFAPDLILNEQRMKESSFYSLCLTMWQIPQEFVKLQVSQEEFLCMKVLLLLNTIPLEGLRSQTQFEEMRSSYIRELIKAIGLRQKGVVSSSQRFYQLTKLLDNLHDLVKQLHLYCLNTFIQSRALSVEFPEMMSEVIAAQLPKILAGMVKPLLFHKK
# In short: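 Compounds were tested for PR agonism in HEK 293T cells bearing a beta-lactamase gene under UAS control. Treatment lasted 16 hr at 37C; signal came from fluorescence of a FRET substrate.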
# [10] = molecular target: Progesterone receptor (Homo sapiens) (UniProt P06401); test: qHTS assay to identify small molecule antagonists of the progesterone receptor (PR) signaling pathway (AID 1346795; active = well fitted inhibition curve with a large enough effect in the signal ratio in the repeat runs, not every such curve was filed as active; the % refers to the signal ratio; note: potency is the fitted concentration of half-maximal effect)
# In short: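 In HEK293T cells bearing the PR-UAS-bla reporter, compound effects on promegestone-driven (1 nM) beta-lactamase expression are assessed after 16 hr using a fluorescent FRET substrate incubated 2 hr at room temperature.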
# [11] = qHTS assay to identify small molecule antagonists of the progesterone receptor (PR) signaling pathway - cell viability counter screen (AID 1346798); note: series mostly up to about 92 µM; nearly all actives have a fitted effect of over 50% in size
# In short: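 Following a 4 hr attachment, PR-UAS-bla HEK293T cells in charcoal-stripped FBS medium were exposed to compounds with R5020 for 16 hr; CellTiter-Glo was added and luminescence read after 30 min at room temperature.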
# [12] = qHTS assay to identify small molecule agonists of the progesterone receptor (PR) signaling pathway - cell viability counter screen (AID 1346799; calls by dose curve; note: nearly all actives have a fitted effect of over 45% in size)
# In short: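 Here, 3,000 PR-UAS-bla HEK293T cells per well were treated with compounds for 16 hr after a 6 hr preincubation at 37C and 5% CO2; cell viability is the CellTiter-Glo luminescence signal.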
# [13] = qHTS assay to identify small molecule antagonists of the TGF-beta/Smad signaling pathway - cell viability counter screen (AID 1346824); note: nearly all actives have a fitted effect of over 50% in size
# In short: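 SBE-bla HEK 293T cells, incubated overnight, then compound plus 0.25 ng/mL TGF-beta1 (stock added) for 5 hr at 37 C. Viability was read in the same wells by CellTiter-Glo luminescence after 30 min at room temperature.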
# [14] = qHTS assay to identify small molecule agonists of the TGF-beta/Smad signaling pathway - cell viability counter screen (AID 1346829); note: top concentration of the series differs between compounds; nearly all actives have a fitted effect of over 45% in size
# In short: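 Compound-treated SBE-bla HEK 293T cells (5 hr, 37 C) were assessed for viability with CellTiter-Glo in parallel with the reporter read.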
# [15] = qHTS assay to identify small molecule agonists of the TGF-beta/Smad signaling pathway (AID 1346859; active = well fitted activation curve with a large enough effect in the signal ratio in the repeat runs, not every such curve was filed as active; the % refers to the signal ratio; note: series mostly up to about 77 µM)
# In short: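 Each well held 4,000 SBE-bla HEK 293T cells incubated overnight before compound addition; 5 hr later the cleavable FRET substrate went on for 2 hr at room temperature, and fluorescence was read at two emissions.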
# [16] = molecular target: Thyrotropin-releasing hormone receptor (Homo sapiens) (UniProt P34981); test: qHTS assay to identify small molecule antagonists of the thyrotropin-releasing hormone receptor (TRHR) signaling pathway (AID 1346877; active = well fitted inhibition curve with a large enough effect in the repeat runs, not every such curve was filed as active; note: series mostly up to about 51 µM)
# Thyrotropin-releasing hormone receptor (Homo sapiens), sequence (P34981 whole entry, looked up): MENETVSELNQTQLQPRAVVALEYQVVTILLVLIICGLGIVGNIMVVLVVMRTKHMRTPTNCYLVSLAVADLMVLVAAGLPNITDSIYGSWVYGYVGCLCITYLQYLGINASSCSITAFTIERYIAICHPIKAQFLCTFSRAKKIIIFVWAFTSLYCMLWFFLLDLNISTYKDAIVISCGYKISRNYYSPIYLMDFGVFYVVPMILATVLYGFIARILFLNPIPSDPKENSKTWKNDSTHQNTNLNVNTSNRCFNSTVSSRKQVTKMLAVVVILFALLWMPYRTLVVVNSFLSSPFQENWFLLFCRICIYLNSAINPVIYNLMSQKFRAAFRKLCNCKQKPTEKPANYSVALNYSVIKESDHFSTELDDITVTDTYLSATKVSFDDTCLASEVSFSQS
# In short: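 Screening used HEK293 cells engineered with TRHR, with a brief 5 min room-temperature compound exposure preceding addition of TRH to 1 nM. The read-out was kinetic calcium-dye fluorescence, concentration-response from 15 doses in triplicate.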
# [17] = molecular target: Thyrotropin-releasing hormone receptor (Homo sapiens) (UniProt P34981); test: qHTS assay to identify small molecule agonists of the thyrotropin-releasing hormone receptor (TRHR) signaling pathway (AID 1346891; calls by dose curve; note: series mostly up to about 58 µM)
# In short: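 Screening of agonists relied on calcium signalling in HEK293 cells expressing human TRHR: dye loading 2 h at 37 °C preceded compound addition and a 3-min fluorescence time course.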
Compound,Potency [1],Potency [2],Potency [3],Potency [4],Potency [5],Potency [6],Potency [7],Potency [8],Potency [9],Potency [10],Potency [11],Potency [12],Potency [13],Potency [14],Potency [15],Potency [16],outcome [17],activation [9],"activity change, negative = cytotoxicity [12]"
OC1CCCCC1,inactive,inactive,inactive,inactive,inactive,inactive,inactive,inactive,inactive,inactive,inactive,inactive,inactive,inactive,inactive,,,,
N[C@@H](Cc1cc(I)c(Oc2ccc(O)c(I)c2)c(I)c1)C(=O)O,inactive,inactive,inactive,inactive,inactive,,inactive,inactive,inactive,,inactive,inactive,inactive,inactive,inactive,,,,
CC(=O)Nc1ccc(CC(=O)O)cc1,inactive,inactive,inactive,inactive,inactive,inactive,inactive,inactive,inactive,inactive,inactive,inactive,inactive,inactive,inactive,inactive,inactive,,
CC[N+](CC)(CC(=O)Nc1c(C)cccc1C)Cc1ccccc1,inactive,inactive,inactive,inactive,,inactive,inactive,inactive,inactive,inactive,inactive,inactive,inactive,inactive,inactive,,,,
COC(=O)CCCCC(=O)OC,inactive,inactive,inactive,inactive,inactive,,,inactive,inactive,inactive,inactive,inactive,inactive,inactive,inactive,inactive,inactive,,
CCn1cc(C(=O)O)c(=O)c2cc3c(cc21)OCO3,inactive,inactive,inactive,inactive,,inactive,inactive,inactive,1.24 µM (active),inactive,inactive,,inactive,inactive,inactive,,inactive,-1.39% [at 19 µM] (inactive),-0.681% [at 19 µM] (inactive)
Brc1ccc(Oc2ccc(Br)cc2)cc1,inactive,inactive,inactive,inactive,,inactive,,inactive,inactive,inactive,inactive,inactive,inactive,inactive,inactive,,inactive,,
Oc1ccc(Cc2ccccc2O)cc1,43.3 µM (active),inactive,,inactive,inactive,inactive,inactive,inactive,inactive,43.8 µM (active) and 48.6 µM (active),,inactive,inactive,inactive,inactive,inactive,inactive,,
CCCOC(=O)NCCCN(C)C,inactive,inactive,inactive,inactive,,inactive,inactive,inactive,,,inactive,inactive,inactive,inactive,inactive,,,,
c1cnc2c(c1)ccc1cccnc12,inactive,15.5 µM (active) and 30.6 µM (active) and 21.7 µM (active),2.43 µM (active),,,inactive,inactive,5.5 µM (active),inactive,309 nM (active) and 306 nM (active),,,inactive,inactive,inactive,,,,
O=C(NCC1CCCCN1)c1cc(OCC(F)(F)F)ccc1OCC(F)(F)F (stereo not given),19 µM (active) and inactive,inactive,inactive,inactive,,inactive,inactive,inactive,inactive,inactive,inactive,inactive,inactive,inactive,inactive,inactive,inactive,,
Cc1ccccc1C=O,inactive,inactive,inactive,inactive,inactive,inactive,inactive,inactive,inactive,inactive,inactive,inactive,inactive,inactive,inactive,inactive,inactive,,
CCOC(=O)CC(=O)OCC,inactive,inactive,inactive,inactive,,inactive,inactive,inactive,inactive,inactive,inactive,inactive,inactive,inactive,inactive,,inactive,,
